According to PubChem BioAssay (NCI):
This is part of a sample that, as a whole, favours compounds with a hit. Of some 79,000 tested, about 15% had one in any assay. Activity calls are given as the source filed them. No stated cut-off is given here; in the data, active means growth inhibition above about 70%; inactive means the rest.

Experiments:
[1] = NCI Yeast Anticancer Drug Screen. Data for the mec2-1 strain (AID 157); conditions: S. cerevisiae mec2-1 strain, active compounds read high
Outline: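 Using mec2-1 yeast: add compound, measure growth, express inhibition versus vehicle-treated cultures.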

[2] = NCI Yeast Anticancer Drug Screen. Data for the sgs1 mgt1 strain (AID 161);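 further: 0% = growth of cultures given vehicle only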; conditions: S. cerevisiae sgs1 mgt1 strain, active compounds read high
Outline: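 This yeast growth screen uses a strain with defined DNA-repair lesions; compound-treated growth is compared with vehicle-treated growth.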

[3] = NCI Yeast Anticancer Drug Screen. Data for the cln2 rad14 strain (AID 165);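 further: 0% = growth equal to vehicle treated cultures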; conditions: S. cerevisiae cln2 rad14 strain, active compounds read high
Outline: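 Yeast strain cln2 rad14, bearing defects in cell cycle control and DNA repair, serves as the test system; values reflect growth inhibition compared with vehicle.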

[4] = NCI Yeast Anticancer Drug Screen. Data for the bub3 strain (AID 167); conditions: S. cerevisiae bub3 mutant strain, active compounds read high
Outline: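 Steps: expose the mutant yeast strain to compound; grow alongside vehicle-treated cultures; measure growth; express inhibition against the vehicle cultures.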

[5] = NCI Yeast Anticancer Drug Screen. Data for the mlh1 rad18 strain (AID 175); conditions: S. cerevisiae mlh1 rad18 strain growth inhibition, active compounds read high
Outline: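 Steps: expose repair-defective yeast to compound; measure growth; express inhibition against vehicle-treated controls.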

[6] = NCI Yeast Anticancer Drug Screen. Data for the rad50 strain (AID 155);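 further: 0% = growth of vehicle-only cultures of the same strain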; conditions: S. cerevisiae rad50 strain growth inhibition; at 50.0 µM; active compounds read high
Outline: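 Inhibition values express reduced yeast growth in compound-treated cultures relative to vehicle-treated controls.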

[7] = at 5.0 µM (retest, dose inferred, filed as 0.5)
[8] = at 50.0 µM (retest, dose inferred, filed as 5.0)

Measured: growth inhibition

CCCC[As](CCCC)SC1CCC2(C)C(=CCC3C4CCC(=O)C4(C)CCC32)C1 (stereo not given)
inactive: [1]; [7] 6% | [2]; [7] 21% | [3]; [7] 5% | [3]; [8] 64% | [4]; [7] 3% | [5]; [7] 13%
active: [1]; [8] 87% | [1]; at 50.0 µM 83.6% | [2]; [8] 76% | [2]; at 50.0 µM 97% | [3]; at 50.0 µM 82.3% | [4]; [8] 87% | [4]; at 50.0 µM 84% | [5]; [8] 88% | [5]; at 50.0 µM 98.8%

Cc1cccc(NC(=O)CCl)c1
inactive: [6] 1.65% | [2]; at 50.0 µM 10.8% | [3]; at 50.0 µM -4.6% | [4]; at 50.0 µM 21.9% | [5]; at 50.0 µM 19.8%

CCN1C(=O)C(=C/C=C/c2ccc(OC)cc2)C(=O)N(CC)C1=S
inactive: [1]; at 50.0 µM 10.8% | [2]; at 50.0 µM 46.4% | [3]; at 50.0 µM 11.8% | [4]; at 50.0 µM 13.8% | [5]; at 50.0 µM 36.7%

O=[N+]([O-])c1ccc(/C=N\NP(Br)(c2ccccc2)(c2ccccc2)c2ccccc2)cc1
inactive: [6] 15.4% | [2]; at 50.0 µM 26.9% | [3]; at 50.0 µM 3.95% | [4]; at 50.0 µM -2.5% | [5]; at 50.0 µM 4.75%
